From PubChem BioAssay
Sampled rows, rich in hits. Any-hit rate of the full collection: about 3.1%.
ATG4B inh: blocks human ATG4B protease cleavage of LC3 substrate; ATG4B cleavage of LC3-PLA2, NBD-HPC fluorescence, 1 h; inhibition, % at 8.33 µM; 0.51% of 340,000 active; in the data active means inhibition above about 40%
Target sequence (Q9Y4P1 whole entry, looked up): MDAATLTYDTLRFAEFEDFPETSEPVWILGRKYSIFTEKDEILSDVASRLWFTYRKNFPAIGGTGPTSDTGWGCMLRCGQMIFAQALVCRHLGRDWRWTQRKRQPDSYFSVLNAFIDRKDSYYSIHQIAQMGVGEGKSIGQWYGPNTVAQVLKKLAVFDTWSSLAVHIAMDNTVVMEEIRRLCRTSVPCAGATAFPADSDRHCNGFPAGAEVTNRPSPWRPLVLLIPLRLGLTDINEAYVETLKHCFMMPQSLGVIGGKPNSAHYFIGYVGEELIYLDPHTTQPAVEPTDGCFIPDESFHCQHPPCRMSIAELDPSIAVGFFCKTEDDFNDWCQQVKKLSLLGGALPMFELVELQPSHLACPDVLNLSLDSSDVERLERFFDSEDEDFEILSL
NadD inh: blocks S. aureus nicotinate mononucleotide adenylyltransferase. purified NadD enzyme, colorimetric absorbance read-out. inhibition, % at 20 µM. 0.78% of 360,000 active. AID 602399; in the data active means inhibition above about 26%
Calb FLC: affects C. albicans growth with fluconazole. 0.57% of 300,000 active. C. albicans CaCi-2 (fluconazole-resistant clinical isolate) + fluconazole, Alamar Blue growth, 48 h. growth inhibition, % (no concentration beside the values);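 active means growth inhibition above about 58% in most replicates, limit read from the data, passing the limit was not always enough; inconclusive means exactly half the replicates above a set limit; inactive means most replicates below a set limit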;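 further: all wells also contain fluconazole at 8 µg/ml as a sub-toxic cotreatment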
FAS-TE inh: inhibitors of human fatty acid synthase thioesterase domain; P49327; recombinant FAS-TE, OMFH fluorogenic substrate, fluorescence endpoint; inhibition, % at 15 µM; 0.67% of 360,000 active; AID 602261;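 active means compounds whose normalised, plate-corrected inhibition of enzyme fluorescence in the single-dose primary screen is 50% or more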
Mot1-301 SUMO: inhibitors of SUMOylation pathway: yeast Mot1-301 growth rescue; S. cerevisiae Mot1-301 growth rescue, ATP luminescence, 38.5C; percent above DMSO median, 100 means doubled; growth rescue, % at 18.8 µM; AID 2716; 1% of 320,000 active;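 active means every valid replicate shows activation above 250% relative to neutral control wells; inactive means the rest, any valid replicate at or below 250%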
Hits are given with their value; - = inactive; ? = inconclusive; . = no result shown; + = active, no number.

SMILES | ATG4B inh | NadD inh | Calb FLC | FAS-TE inh | Mot1-301 SUMO
COC(=O)c1cccc(N(CC(=O)NC2CCCCC2)C(=O)CNC(=O)c2cccs2)c1 | - | - | - | - | -
CC(NC(=O)c1ccccc1Cl)c1ccc(-n2ccnc2)cc1 (configuration not stated) | - | - | - | - | -
CC1CCCC(C)N1C(=O)COC(=O)CCC(=O)c1ccc(F)cc1 (configuration not stated) | - | - | . | - | -
CC(C)CN(C(=O)COC(=O)c1ccc2c(c1)OCCO2)c1c(N)n(Cc2ccccc2)c(=O)[nH]c1=O | - | - | - | - | -
COc1cccc(CCNC(=O)CC2C(=O)NCCN2CC(C)(C)C)c1 (configuration not stated) | - | - | - | - | 551.0
O=c1c(N=Nc2ccc(O)cc2)c(-c2ccccc2)[nH]n1-c1ccc([N+](=O)[O-])cc1 | - | 40 | - | - | -
O=C(O)c1ccc(N2C(=O)/C(=C/c3ccc(-c4ccc([N+](=O)[O-])cc4)o3)C=C2c2ccccc2)cc1 | - | 56 | - | - | -
COc1ccc(-n2cccc2/C=C2\C(=N)N3N=C(C(C)C)SC3=NC2=O)cc1 | - | - | 98 | - | -
COC(=O)C1=C(C)N(Cc2ccccc2)C(=NCCCCO)N[C@H]1c1cccc(C(F)(F)F)c1 | - | - | . | - | -
CC1=C(C(=O)Nc2cccnc2)C(c2cccnc2)n2nc(-c3cccs3)nc2N1 (configuration not stated) | - | - | - | - | 349.9
COc1cc(NC(=O)c2ccc(Cl)cc2)c(OC)cc1NC(=O)CN1CCCCC1 | - | - | - | - | -
Cc1cn(C2CCCCC2)c(=O)[nH]c1=O | - | - | . | - | .
CCS(=O)(=O)c1ncc(Cl)c(C(=O)Nc2ccc(S(=O)(=O)N(C)c3ccccc3)cc2)n1 | - | - | - | - | -
CC1CCN(c2nc3c(c(=O)n(C)c(=O)n3C)n2CCSc2nc3ccccc3o2)CC1 | . | . | - | . | .
Cc1ccc(NC(=O)c2ccc([N+](=O)[O-])o2)cc1C | - | - | 117 | - | -
O=c1[nH]c(=S)[nH]c2nccnc12 | - | - | . | - | .
C(=N\NC1=Nc2cccc3cccc1c23)/c1ccccn1 | - | - | 94 | - | .
NC(Cc1ccc(O)c([N+](=O)[O-])c1)C(=O)O (configuration not stated) | - | - | - | - | -
O=C1NN(c2ccccc2)C(=O)/C1=C/c1ccc(-c2ccc(C(=O)O)cc2)o1 | - | - | - | - | -
COCCNC(=O)C1(C)CCCN(C(=O)c2cc(C)oc2C)C1 (configuration not stated) | . | - | . | - | .
COc1ccc(CN2CCNC(=O)C2CC(=O)NCCc2c[nH]c3ccccc23)c(OC)c1 (configuration not stated) | - | - | - | - | 523.7
CC(C)c1ccc2[nH]c(O)c(N=NC(=O)c3cccc(S(=O)(=O)Nc4ccccc4Cl)c3)c2c1 | - | 38 | - | - | -
O=C(Nc1nc(-c2ccccn2)cs1)c1cc2ccccc2o1 | - | - | 98.6 | - | -
COc1cccc(OC2(C)CCN(Cc3cccn3-c3nccs3)C2)c1 (configuration not stated) | . | - | . | - | .
Cc1ccc(C)c(OC(=O)c2cncc(Br)c2)c1 | - | - | 98 | - | -
SMILES | ATG4B inh | NadD inh | Calb FLC | FAS-TE inh | Mot1-301 SUMO
Cc1ccc([N+](=O)[O-])cc1N=Nc1c(C)[nH]n(C(N)=S)c1=O | - | - | - | - | -
COc1ccc(NC(=O)CN2C(=O)/C(=C3\SC(=S)N(CCC(=O)O)C3=O)c3ccccc32)cc1 | - | 50.7 | - | - | -
N=C1/C(=C\c2ccc(OC(=O)c3ccc(F)cc3)cc2)C(=O)N=C2SC(N3CCCC3)=NN12 | - | 51 | - | - | -
O=C(CSc1nnc(CN2CCOCC2)n1-c1ccccc1)Nc1ccc(Cl)cc1 | - | - | - | - | -
O=C(O)c1cc2c(ccc3ccccc32)oc1=O | . | - | - | - | -
O=C(COC(=O)CCNS(=O)(=O)c1ccccc1)NC1CC1 | - | - | . | - | -
Cc1ccc(Nc2c(-c3ccc(N(C)C)cc3)nc3ncccn23)cc1 | - | - | - | - | 328
S=C1NC2(CCCCC2)NN1c1ccccc1 | - | - | 78 | - | 364
CN(CC(=O)Nc1ccncc1)S(=O)(=O)c1ccc(Br)cc1 | - | - | - | - | -
COc1ccc(C(=O)NCc2ccc(-c3nc4ccccc4s3)cc2)cc1 | - | - | - | - | -
COc1cccc(CN2C(=O)C3(C(C#N)=C(N)OC4=C3C(=O)CCC4)c3ccccc32)c1 (configuration not stated) | - | - | 90.5 | - | -
COc1ccc(Cn2c(O)c(/C=N/NC(=O)c3cccnc3)c3ccccc3c2=O)cc1 | - | - | 103 | - | .
CCOC(=O)c1ccccc1NC(=O)c1cccc([N+](=O)[O-])c1 | - | - | 108 | - | -
CC(C)c1ccc(NC(=O)Cc2cn(C)c3ccccc23)cc1 | - | - | 114 | - | -
COc1ccc(C(=O)NC(=S)NNC(=O)c2ccccc2C)cc1 | - | - | 100.8 | - | -
CCC(C)(C#CCN1CCCCC1)OC(C)=O (configuration not stated) | - | - | - | - | -
O=C(CCl)N(c1ccc(Cl)cc1)c1c[nH]c2ccccc12 | - | - | 113.3 | - | -
COc1ccc(/C(C)=N/NC(=O)CNC(=O)c2ccco2)c(OC)c1 | - | - | - | - | -
CN(CC(=O)NCC(=O)Nc1ccc(F)c(F)c1F)C1CCS(=O)(=O)C1 (configuration not stated) | - | - | . | - | -
O=C(Nc1cccc(C(F)(F)F)c1)c1cccnc1 | - | - | 117.2 | - | -
CC(CC(=O)Nc1ncc([N+](=O)[O-])s1)c1ccccc1 (configuration not stated) | - | - | 92 | - | -
O=c1cc(CN2CCN(Cc3ccccc3)CC2)c2ccc(O)c(O)c2o1 | - | - | 88.0 | - | -
CCc1ccc([C@@H]2CC=C(C(=O)O)[C@H](c3ccccc3F)N2S(=O)(=O)c2ccc(C)cc2)cc1 | - | - | . | - | 302.3
CCOC(=O)C1=CC[C@H]2c3c(c4ccccc4n3C)C(=O)C1N2C | - | - | . | - | -
O=C(OCCN=C1NS(=O)(=O)c2ccccc21)c1cccs1 | - | - | - | - | -
SMILES | ATG4B inh | NadD inh | Calb FLC | FAS-TE inh | Mot1-301 SUMO
Cc1ccc2[nH]c3c(c2c1)CN(C(=O)CN(C)CC1OCCO1)CC3 | - | - | - | - | -
CCN(CC)S(=O)(=O)c1ccc(N2CCCCC2)c(NC(=O)C2=COCCO2)c1 | - | - | - | - | -
CNC(=S)N(Cc1cccs1)Cc1cc2cc(OC)ccc2[nH]c1=O | - | - | - | - | -
Cc1ccc([N+](=O)[O-])cc1N/C=C1\CCCCC1=O | - | - | - | - | +
Cn1c(SCC(=O)N2CCc3ccccc3C2)nnc1-c1ccncc1 | - | - | 57 | - | -
O=C(NC(Cc1ccccc1)C(=O)O)OCc1ccccc1 (configuration not stated) | - | - | - | - | -
O=C(Nc1sc2c(c1C(=O)c1ccc(Cl)cc1)CCCC2)c1cccnc1 | - | - | 84 | - | -
CC(=O)c1cc2c(cc1NC(=O)CN(C)S(=O)(=O)c1cccs1)OCO2 | - | - | . | - | -
